In all, about 18,000 sequences were measured (“log2 normalized intensity”: median about 0.39, highest 2% from about 6.6 on). The list comes from a sample in which the highest values are over-represented; it also holds similar and randomly drawn sequences.

For this assay, the target named is T1, HNF4alpha2 (COS-7 nuclear extract) (Homo sapiens, UniProt P41235 1-474).
T1 sequence: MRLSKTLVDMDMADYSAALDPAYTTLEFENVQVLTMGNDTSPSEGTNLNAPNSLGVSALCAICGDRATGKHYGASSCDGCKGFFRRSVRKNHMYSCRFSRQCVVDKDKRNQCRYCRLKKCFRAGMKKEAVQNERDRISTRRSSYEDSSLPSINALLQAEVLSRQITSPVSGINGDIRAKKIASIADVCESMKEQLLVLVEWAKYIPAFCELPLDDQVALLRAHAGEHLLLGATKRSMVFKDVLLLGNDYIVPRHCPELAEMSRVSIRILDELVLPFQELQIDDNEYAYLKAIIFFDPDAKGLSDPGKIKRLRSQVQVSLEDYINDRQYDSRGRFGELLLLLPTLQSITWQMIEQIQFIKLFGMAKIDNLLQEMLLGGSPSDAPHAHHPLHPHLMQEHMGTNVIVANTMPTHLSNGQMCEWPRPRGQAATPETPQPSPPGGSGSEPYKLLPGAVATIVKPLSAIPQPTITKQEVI
The experiment in a line: protein-binding microarray; COS-7 nuclear extract on double-stranded Agilent 4x180k PBM; binding buffer, salt, pH and temperature not given in the material; high values mean tight binding. The conditions noted are these: chain copies: 2; label: 3' end of strand 1 on the slide; dsDNA, one strand shown. The gist of the method:
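Binding signal is the background-corrected, normalized gProcessedSignal calculated by Agilent software. It was measured by applying nuclear extracts of COS-7 cells transiently transfected with a human HNF4α isoform expression vector to a custom Agilent SurePrint G3 4x180k array of ~44,000 double-stranded ~60-nt test sequences in quadruplicate, then imaging bound HNF4α on an Agilent G2565CA scanner at 2-µm resolution.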
Turning to “GTGGCTACCTGTGCAGATATTTAACCTTTGGCCTAGGGAGATTAGAGTATCGGTCGA”, the binding signal is 4.11 log2 normalized intensity.
“GAGTCTTAGGGAGGGGCCAGGACAAAGGTCGCCTAGGGAGATTAGAGTATCGGTCGA”: the binding signal was determined as 5.72 log2 normalized intensity.
Then “AAGGATCAAGGACCTGCTCTGGGGCTACCTGCCTAGGGAGATTAGAGTATCGGTCGA”, with -0.978 log2 normalized intensity; and “TCCTGGAACTCTGACCTTTGCCCCCAGCCTGCCTAGGGAGATTAGAGTATCGGTCGA”, with 9.67 log2 normalized intensity.
Then “GAGCGCTTTGAGGCCTATGGCGAAAAAGGAGCCTAGGGAGATTAGAGTATCGGTCGA”, with -0.829 log2 normalized intensity; and “ATCTTCCTCCCCCCTTGGCTACATGTTTGTGCCTAGGGAGATTAGAGTATCGGTCGA”, with 3.7 log2 normalized intensity; and “TATACCTGTACACTTACAAGTGTACAAAGGGCCTAGGGAGATTAGAGTATCGGTCGA”, with 2.65 log2 normalized intensity.
On to “ACAAAAACTGTTTCTATGTGACCTTCACCCGCCTAGGGAGATTAGAGTATCGGTCGA”, for which the binding signal is 5.26 log2 normalized intensity.
As to “CATTGATAATTCAGTTTCATTGCACTTTGCGCCTAGGGAGATTAGAGTATCGGTCGA”, the binding signal was determined as 4.01 log2 normalized intensity.
In the case of “GGCTATACAATTCCAGCAAGGATGGGGGCAGCCTAGGGAGATTAGAGTATCGGTCGA”, the binding signal turned out to be -0.832 log2 normalized intensity.
As to “TGCTCTCTCATGCCCTTTGCCTCCCTGCATGCCTAGGGAGATTAGAGTATCGGTCGA”, the binding signal turned out to be 3.45 log2 normalized intensity.
Then “GAACTCTGACCTTTGCCCCCAGCCTCTCACGCCTAGGGAGATTAGAGTATCGGTCGA”, with 8.72 log2 normalized intensity.
Regarding “GTATCTCTTCGCCTTGCTTATCTGGGAGGGGCCTAGGGAGATTAGAGTATCGGTCGA”, the binding signal is -0.214 log2 normalized intensity.
Regarding “TGGAAGTCGCCGTGAGGTTATTTGCAGACTGCCTAGGGAGATTAGAGTATCGGTCGA”, the binding signal was 0.0984 log2 normalized intensity.
Then “ATTCCCTTTCTCCTCCCCTCCCCTCCCCCCGCCTAGGGAGATTAGAGTATCGGTCGA”, with 6.91 log2 normalized intensity; and “TAGCCAGACCTGTTCCTCTGCCCCTCATCGGCCTAGGGAGATTAGAGTATCGGTCGA”, with 1.7 log2 normalized intensity.
For the sequence “AGCAATGTTTCTTGTCCAGGGACTTTGAACGCCTAGGGAGATTAGAGTATCGGTCGA”, the binding signal was determined as 5.74 log2 normalized intensity.
Then “CCTTTTTTGAAGGTTAAAGTCCATTTTTGAGCCTAGGGAGATTAGAGTATCGGTCGA”, with 6.53 log2 normalized intensity; and “TTTGATCCTGATGACTGCAGAGCTTGCTCTGCCTAGGGAGATTAGAGTATCGGTCGA”, with -0.687 log2 normalized intensity.
Then “ACAGGAGATCAGATGGGGTGAACTTTGGACGCCTAGGGAGATTAGAGTATCGGTCGA”, with 8.41 log2 normalized intensity.
Then “TGGCTGGGCCCTGACCTCAAGTGACCTTTGGCCTAGGGAGATTAGAGTATCGGTCGA”, with 7.17 log2 normalized intensity; and “ACAGTAGACTTTTTTTTTCTTAATTGCCCTGCCTAGGGAGATTAGAGTATCGGTCGA”, with 2.84 log2 normalized intensity.
As to “TGGACAACTGTACTTTGGACTGGGGACCTGGCCTAGGGAGATTAGAGTATCGGTCGA”, the binding signal is 5.1 log2 normalized intensity.
Then “CTGCGTAACTTACAGTGCACTTTGACCGCTGCCTAGGGAGATTAGAGTATCGGTCGA”, with 7.14 log2 normalized intensity; and “CTTTCTATCAGCTCTCCGTGGACTTTGCCCGCCTAGGGAGATTAGAGTATCGGTCGA”, with 9.49 log2 normalized intensity.
Then “TACTCATGTGGTCCTAAGACTAACCTTTGAGCCTAGGGAGATTAGAGTATCGGTCGA”, with 6.33 log2 normalized intensity; and “CAAACAGACCTCCCCCAACTTACTTAGTGGGCCTAGGGAGATTAGAGTATCGGTCGA”, with 1.85 log2 normalized intensity; and “TCGAATGGTATGCTAGAGTACTTGGACTTTGCCTAGGGAGATTAGAGTATCGGTCGA”, with 6.9 log2 normalized intensity.
Regarding “CTGGTGTGCTTTCTGTCCTCTCAAAGTCCAGCCTAGGGAGATTAGAGTATCGGTCGA”, the binding signal amounted to 3.7 log2 normalized intensity.
Then “GGTGGACTTTGTAGCTCAAACAGTCTAAAAGCCTAGGGAGATTAGAGTATCGGTCGA”, with 2.3 log2 normalized intensity; and “ACCCCAAAACCCCCAAAGGTGAGTAGGGCCGCCTAGGGAGATTAGAGTATCGGTCGA”, with 2.67 log2 normalized intensity; and “CAGTGGGGGGGGGGGGGGGGGTGTGTCTGTGCCTAGGGAGATTAGAGTATCGGTCGA”, with 1.34 log2 normalized intensity.
Then “CCATACCTCTTGCGTGTTATCTATGGAACAGCCTAGGGAGATTAGAGTATCGGTCGA”, with 1.5 log2 normalized intensity; and “ACTTCTTTGTGATGTGTGGATTCAGCTCACGCCTAGGGAGATTAGAGTATCGGTCGA”, with 1.29 log2 normalized intensity; and “GATCCTCCCACTTCAGCCTCCCGAGTAGTTGCCTAGGGAGATTAGAGTATCGGTCGA”, with 2.81 log2 normalized intensity.
Take “ACTTTGCCTTTTGGCTAAAGTCCAAATTCCGCCTAGGGAGATTAGAGTATCGGTCGA”: the binding signal amounted to 5.14 log2 normalized intensity.
Then “TAGGTATGCCCCATGGTAAGAACTACAGTTGCCTAGGGAGATTAGAGTATCGGTCGA”, with 0.881 log2 normalized intensity.
Then “TGTAACTGTAACTATATTGACCACCTCCTCGCCTAGGGAGATTAGAGTATCGGTCGA”, with 1.76 log2 normalized intensity.
Then “CTATTAGGTCTTTGAAGTTGTCTTATCACCGCCTAGGGAGATTAGAGTATCGGTCGA”, with 1.34 log2 normalized intensity; and “TCCTGATCTTTGACCTGGAGCATGACCCTTGCCTAGGGAGATTAGAGTATCGGTCGA”, with 4.86 log2 normalized intensity; and “TTCCATTGAAGCAGAGTGTCCCATATCACAGCCTAGGGAGATTAGAGTATCGGTCGA”, with 0.724 log2 normalized intensity.
In the case of “ACCTCCTGGGCCCAAGTGCTCCTCCCCATCGCCTAGGGAGATTAGAGTATCGGTCGA”, the binding signal was determined as 3.37 log2 normalized intensity.

The values above are taken from PMC10726135, “HNF4α isoforms regulate the circadian balance between carbohydrate and lipid metabolism in the liver”.
